H9c2 protect – protects H9c2 cardiomyocytes from peroxide injury. H2O2 injury protection, ATPLite, 2 h. protection from H2O2 cell death, % at 20 µM. 0.63% of 360,000 active. AID 588492;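 active = compounds giving at least 50% protection of heart cells from peroxide-induced death in the single-dose screen, raw or plate-pattern-corrected value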;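 also: 0% = DMSO wells with peroxide and 100% = DMSO wells without peroxide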
SUMO Mot1 rescue – blocks SUMOylation pathway, rescuing yeast Mot1-301 growth. growth rescue, % at 18.8 µM. S. cerevisiae Mot1-301 growth rescue, ATP luminescence, 38.5C; percent above DMSO median, 100 means doubled. 1% of 320,000 active;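 active = every valid replicate shows activation above 250% relative to neutral control wells; inactive = the rest, any valid replicate at or below 250%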;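 also: OY570 slx delta 5 strain wells were the positive control but not used for scaling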
aDG glyco act – increases alpha dystroglycan glycosylation; Pro5-aDG cells, alpha-DG glycosylation AlphaScreen (IIH6); 0% Pro5, 100% B10-LARGE cell signal; activation, % at 10 µM; 0.22% of 360,000 active; AID 624168;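 active = activation of at least 8% versus controls, or a plate z-score of at least 8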;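 also: Pro5 are CHO cells carrying HIG-tagged alpha-DG that lacks glycosylation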
MPTP inh – blocks calcium-induced mitochondrial swelling; isolated mouse mitochondria, Ca2+ swelling absorbance, 30 min; 1.4% of 360,000 active; inhibition, % at 10 µM; AID 602449;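 active = inhibition of 50% or more, scaled per plate between neutral and stimulator controls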;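 also: 0% = DMSO wells given calcium and 100% = 1 mM EGTA wells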
Yeast superoxide – lowers age-related superoxide in aged yeast cells; S. cerevisiae aged cells, superoxide DHE fluorescence; active compounds read low; superoxide response (% of plate mean), % at 10 µM; 0.18% of 330,000 active; AID 2690;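 active = superoxide response under a set limit, about three screen SD below normal, cut at about 65% in these data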;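 also: yeast aged for seven days with compound at 30 °C before DHE staining; 100% = average MFI of all compound-treated wells on the plate with controls excluded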
FAS-TE inh – inhibitors of human fatty acid synthase thioesterase domain. P49327. recombinant FAS-TE, OMFH fluorogenic substrate, fluorescence endpoint. inhibition, % at 15 µM. 0.67% of 360,000 active. AID 602261;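 active = compounds whose normalised, plate-corrected inhibition of enzyme fluorescence in the single-dose primary screen is 50% or more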;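 also: 0% = DMSO with enzyme and 100% = substrate without enzyme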
MPTP counter – mitochondrial membrane potential, counter-screen; inhibition, % at 10 µM; isolated mitochondria, Rhodamine 123 fluorescence; AID 624504; shares compounds with MPTP inh; 78% of 5,000 active; in the data active = inhibition above about 22%;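 also: 0% = DMSO vehicle and 100% = positive control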
* = called active by the depositor; · = no result shown. Most compounds without a hit are left out; they make up all but 3.8% or so of the library.

SMILES | H9c2 protect | SUMO Mot1 rescue | aDG glyco act | MPTP inh | Yeast superoxide | FAS-TE inh | MPTP counter
O=C(Cc1cccc(F)c1)N1CCOCC1 | -2 | · | 0 | -1 | · | -5 | ·
CCOC(=O)c1c(C)[nH]c(C(=O)N/N=C/c2cc([N+](=O)[O-])ccc2O)c1C | 44 | -9 | 0 | 56* | 97 | 15 | 11
CC1=NN(c2ccc(C)cc2)C(=O)/C1=C/c1ccc(-c2cc([N+](=O)[O-])ccc2O)o1 | -14 | · | 0 | 102* | · | 4 | 46*
Fc1ccc(Nc2c3c(nc4ccccc24)CCC3)cc1 | -23 | 195 | 2 | 70* | 108 | 3 | 84*
O=c1cc(-c2ccccc2)[nH]n1-c1ccc([N+](=O)[O-])cc1 | -13 | -3 | 0 | 100* | 120 | 3 | 77*
O=C(O)c1cc(S(=O)(=O)Nc2cc(Cl)ccc2Oc2ccccc2)ccc1O | -3 | · | 0 | 72* | 90 | 3 | 86*
CC(=O)c1cccc(NC(=S)NCc2ccccc2)c1 | -2 | 1 | 0 | 0 | 94 | 4 | ·
NC(c1csc(Nc2ncccn2)n1)c1ccccc1Cl (stereo not given) | 4 | · | 0 | 0 | · | -10 | ·
COc1cccc(CNS(=O)(=O)c2ccc3c(c2)CC(C)N3C(=O)C2CC2)c1 (stereo not given) | -8 | 2 | 1 | 27 | 68 | -6 | ·
O=C(Nc1cc(Sc2ccccn2)cc([N+](=O)[O-])c1)c1cccc(Cl)c1 | -12 | 246 | 0 | 95* | 103 | 28 | 76*
Cc1cc(N=NC(=O)c2ccccc2O)c2ccccc2c1O | -15 | -3 | 0 | 74* | 104 | -3 | 91*
O=C(O)c1cc(S(=O)(=O)Nc2ccccc2C(=O)O)ccc1O | 14 | -1 | 0 | 0 | 95 | -2 | ·
CCOC(=O)c1sc(NC(=O)c2cc(-c3ccccc3)nc3ccccc23)c(C#N)c1C | -32 | -20 | 0 | 107* | 111 | 33 | 78*
O=C(Nc1ccc(F)cc1)C1C(c2ccccc2)C1(Cl)Cl (stereo not given) | -24 | -13 | 0 | 92* | 81 | 22 | 90*
O=C(Nc1cccc(Cl)c1)Nc1cccc(Cl)c1 | -32 | -18 | 2 | 102* | 108 | 12 | 88*
O=C(Nc1ccc(S(=O)(=O)N2CCN(Cc3ccccc3)CC2)cc1)c1cnccn1 | -20 | -6 | 6 | 73* | 106 | 2 | 42*
C=C(CCO)C1=CCN(S(=O)(=O)C(C)(C)C)[C@H]1CCO | -6 | · | 0 | 6 | · | -5 | ·
Cc1ccc2nc(SCc3nc4c(cnn4-c4ccccc4)c(=O)[nH]3)[nH]c2c1 | -22 | -4 | 2 | 73* | 91 | 3 | 85*
Cc1ccc(CNC(=S)Nc2ccc(C)c([N+](=O)[O-])c2)cc1 | -26 | 3 | 0 | 102* | 116 | 32 | 98*
CC(Sc1nnc(N)s1)C(=O)NC1CCCCC1C (stereo not given) | -1 | -5 | 0 | -1 | 102 | -4 | ·
CN(Cc1ccccc1)C(=O)c1cccc(NC(=O)Cc2ccc(NC(=O)C3CCCN(C(=O)C4CCCCC4)C3)cc2)c1 (stereo not given) | -14 | · | 0 | 1 | · | 3 | ·
Cc1nnc(N2C(=O)c3ccc(Br)cc3C2=O)s1 | 8 | 6 | 0 | -1 | 95 | -3 | ·
COc1ccc(Nc2nc(S(=O)(=O)c3ccc(C)cc3)c(Cl)s2)cc1 | -7 | 5 | 1 | 59* | 107 | 36 | 76*
CCOC(=O)c1sc(N/N=C/c2cc(Br)c(O)c(OC)c2)nc1C | 5 | -15 | 0 | 2 | 100 | 5 | ·
CCCCSCc1nc2nc(Cl)c(Cl)nc2[nH]1 | -21 | · | 0 | 72* | · | 12 | 83*
COc1ccccc1NC(=O)c1cc2cc(Br)ccc2cc1O | -19 | 8 | 0 | 80* | 92 | 25 | 28*
O=C1OC2C(O)COC23OC(O)CCC13O (stereo not given) | 7 | · | 0 | 1 | · | -3 | ·
Fc1ccc(NC(=S)Nc2cccnc2)cc1Cl | -18 | · | 0 | 101* | 103 | 7 | 92*
CCN1CCN(c2cc(N3CCc4ccccc4C3)c(F)cc2[N+](=O)[O-])CC1 | 1 | -21 | 2 | 104* | 103 | 19 | -12
OC1C2CCC(C2)C1CN1CCOCC1 (stereo not given) | -2 | · | 1 | 0 | · | -9 | ·

Compound activity from PubChem.
